Measurements as given in PubChem BioAssay (NCI).
The panel holds about 83,000 compounds, 20% with a hit somewhere; the sample as a whole holds those more often.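 Cell lines were cultured in 96-well plates, exposed to a single compound concentration, and assessed for percent growth 48 hours later.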 A number with no mark means an inactive call. Calls of active or inactive are those of the source. The calls were made as follows: active = growth percent below 10; inactive = the rest.

How the values were obtained:
Assay in all cases: NCI-60 one-dose screen, 48 h (100 = growth as untreated, 0 = no growth, -100 = all killed)
Conditions in all cases: 10 µM
HCT-15 colon = tested on: HCT-15 colon
HT29 colon = tested on: HT29 colon
SNB-75 CNS = tested on: SNB-75 CNS
SNB-19 CNS = tested on: SNB-19 CNS
U251 CNS = tested on: U251 CNS
PC-3 prostate = tested on: PC-3 prostate
SK-MEL-5 melanoma = tested on: SK-MEL-5 melanoma
UACC-62 melanoma = tested on: UACC-62 melanoma
LOX IMVI melanoma = tested on: LOX IMVI melanoma
SK-MEL-28 melanoma = tested on: SK-MEL-28 melanoma

SMILES | growth (HCT-15 colon) | growth (HT29 colon) | growth (SNB-75 CNS) | growth (SNB-19 CNS) | growth (U251 CNS) | growth (PC-3 prostate) | growth (SK-MEL-5 melanoma) | growth (UACC-62 melanoma) | growth (LOX IMVI melanoma) | growth (SK-MEL-28 melanoma)
CCCn1c(=O)c2[nH]c(-c3ccc(OCc4nc5ccc(C)cc5[nH]4)cc3)nc2n(CCC)c1=O | 23.5% | 38.7% | -38.1% (active) | 34% | 6.38% (active) | 39.2% | 12.8% | 2.25% (active) | -20.3% (active) | 39.9%
N[C@@H](CSSC[C@H](N)C(=O)Nc1ccc(OCC2CCCC2)cc1)C(=O)Nc1ccc(OCC2CCCC2)cc1 | -76.9% (active) | -93.3% (active) | -96.3% (active) | -95.6% (active) | -86.6% (active) | -87.3% (active) | -100% (active) | -99.7% (active) | -96.1% (active) | -99% (active)
O=C(c1ccc(Cl)cc1)C1[C@H](c2ccc(Br)cc2)[C@@H](c2ccccc2)NC12C(=O)Nc1ccc(Cl)cc12 (stereo not given in full) | -87.6% (active) | -49.4% (active) | -4.86% (active) | -8.73% (active) | -80.8% (active) | -30.5% (active) | -68.5% (active) | -87.2% (active) | -100% (active) | -86.9% (active)
NS(=O)(=O)c1ccc(NC(=O)CSc2ccc(-c3ccc(Cl)cc3)nn2)c(Br)c1 | 54.1% | 64.7% | 42.3% | 27% | -25.6% (active) | 35.7% | 68.8% | 65.4% | 19.7% | 79.5%
Cc1ccn2c(C(=O)c3ccccc3)cc(-c3cc(-c4ccc(N(C)C)cc4)c(C#N)c(N)n3)c2c1 | 73.1% | 63.1% | 78.4% | 60.9% | 31.9% | 78.1% | 58.1% | 64.6% | 21.8% | 74.3%
CC(C)C(=O)Nc1ccc(C(=O)NC(=S)Nc2ccc(C(=O)O)cc2)cc1 | 99.7% | 111% | 79.1% | 97.8% | 104% | 101% | 93.8% | 91.5% | 101% | 102%
O=c1[nH]c2ccccc2cc1CSc1ccc(Nc2nccc(-c3ccc4c(c3)OCO4)n2)cc1 | 84.1% | 74.3% | 105% | 88.7% | 75.8% | 88.9% | 94.5% | 96.2% | 58.7% | 105%
COc1ccc2[nH]c(O)c(N=NC(=O)COc3ccc(NC(=O)Nc4ccc(Cl)c(Cl)c4)cc3)c2c1 | 56.1% | -88.4% (active) | -37% (active) | 7.22% (active) | -94.2% (active) | -33.4% (active) | -56.3% (active) | 14.4% | -100% (active) | -59.8% (active)
C[C@H]1[C@H](C)CC[C@]2(COC(=O)CCC(=O)NCC#CCN3CCNCC3)CC[C@]3(C)C(=CC[C@@H]4[C@@]5(C)CCCNC(C)(C)[C@@H]5CC[C@]43C)[C@H]12 | 16.1% | -21% (active) | 82.2% | 60% | 14.7% | 17.8% | 9.74% (active) | 46.7% | 1.63% (active) | -26.5% (active)
COc1ccc(CN2[C@H](C(=O)NCc3ccc(C(=O)NO)cc3)Cc3c([nH]c4ccccc34)[C@H]2C2CC2)cc1 | 44.4% | 39.7% | 74.5% | 63.4% | 47.9% | 54.6% | 67.3% | 20.9% | 35.1% | 43.7%
CCC(C)S(=O)(=O)c1oc(-c2ccc(C)cc2)nc1S(=O)(=O)c1ccccc1 (stereo not given) | -72.2% (active) | -71.5% (active) | 3.57% (active) | 0.128% (active) | -95.9% (active) | -60.5% (active) | -86.5% (active) | -94.2% (active) | -94% (active) | -99.8% (active)
O=C(CSc1nnc(-c2ccc3nc(-c4ccccc4)[nH]c3c2)o1)Nc1ccc(Br)cc1 | 38.1% | 64.9% | 99.1% | 49.7% | 11.5% | 61.4% | 86.9% | 59.8% | -4.8% (active) | 76.9%
O=c1[nH]c2ccc(Cl)cc2cc1CSc1ccc(Nc2nccc(-c3ccc4ccccc4c3)n2)cc1 | 12.6% | 75.1% | 107% | 71.8% | 45.7% | 62.4% | 98.4% | 106% | 60.4% | 90.8%
